Our source for the outcome and AC50 values is PubChem BioAssay (EPA / NIEHS).

Test [1] in a line: ATG_E_Box_CIS: Attagene CIS-FACTORIAL HepG2 Assay for human Enhancer Box (E-box) (AID 2282936). The following applies: HepG2 E-box cis-reporter transcription, actives raise or lower the signal. Summed up: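 Multiplexed CIS reporter system in transiently transfected HepG2 cells measures native transcription factor activity. Reporter RNA after 24 h exposure is profiled by RT-PCR-capillary electrophoresis.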

Test [2] in a line: ATG_M_61_CIS: Attagene CIS-FACTORIAL HepG2 Assay for M61 Transcription Factor (Internal Marker) (AID 2282937). The following applies: HepG2 Attagene CIS-FACTORIAL M61 internal marker reporter; actives raise or lower the signal. In outline:
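Human liver HepG2, transient MRTU transfection (cis promoter elements), 24 h compound. Total RNA → oligo(dT) RT → PCR → FAM label → HpaI → CE. Internal background marker; bidirectional fitting, DMSO = baseline.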

The nature of test [3]: ATG_EGR_CIS: Attagene CIS-FACTORIAL HepG2 Assay for human Early Growth Response 1 (EGR1) (AID 2282938). The conditions noted are these: HepG2 Attagene CIS-FACTORIAL EGR reporter mRNA; actives raise or lower the signal. Summed up: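 Transient transfection of human HepG2 with multiple cis-regulated reporter units, chemical exposure 24 h, total RNA isolated. Reverse transcription, PCR, fluorescent labelling and capillary electrophoresis quantify reporter transcripts; activity fitted bidirectionally against DMSO.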

A short description of test [4]: ATG_M_19_CIS: Attagene CIS-FACTORIAL HepG2 Assay for M19 Transcription Factor (Internal Marker) (AID 2282939). The following applies: HepG2 Attagene CIS-FACTORIAL M19 internal marker reporter; actives raise or lower the signal. Summed up: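 Following a 24 h exposure, RNA from transfected HepG2 cells was reverse-transcribed, PCR-amplified with reporter-specific primers, end-labelled with 6-FAM and HpaI-digested before capillary separation. Values represent gain or loss versus DMSO.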

Test [5] can be described thus: ATG_ERE_CIS: Attagene CIS-FACTORIAL HepG2 Assay for Estrogen Response Element (ERE) (AID 2282940). The following applies: HepG2 ERE cis-reporter, Attagene RNA transcript; actives raise or lower the signal. In outline: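 HepG2, transient cis-reporter units, 24 h exposure. RNA isolated, oligo(dT) RT, reporter-specific PCR, FAM extension, HpaI cut, CE detection. Gain/loss-of-signal vs DMSO.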

A short description of test [6]: ATG_Ets_CIS: Attagene CIS-FACTORIAL HepG2 Assay for human Erythroblast Transformation Specific (ETS) (AID 2282941). The conditions noted are these: HepG2 ETS cis-reporter transcription, actives raise or lower the signal. In outline:
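After transient cis-reporter transfection, HepG2 cells receive test chemical for 24 h. Reporter mRNA levels, measured by RT-PCR and capillary electrophoresis fluorescence, are analysed bidirectionally relative to the DMSO baseline.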

Test [7] concerns the target Hepatocyte nuclear factor 3-beta (Homo sapiens) (UniProt Q9Y261). Put plainly: ATG_FoxA2_CIS: Attagene CIS-FACTORIAL HepG2 Assay for human Forkhead box A2 (FOXA2) (AID 2282942). The following applies: HepG2 cis-reporter transcription factor activity, 24 h; actives raise or lower the signal. In outline: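 Transient MRTU transfection of HepG2 liver cells; 24 h treatment; total RNA → oligo(dT) RT → PCR → FAM primer extension → HpaI cut → CE. Bidirectional fit vs DMSO.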

Test [8] can be described thus: ATG_FoxO_CIS: Attagene CIS-FACTORIAL HepG2 Assay for human Forkhead box O (FoxO) (AID 2282943). The conditions noted are these: HepG2 Attagene cis-reporter, FoxO element, mRNA; actives raise or lower the signal. Summed up:
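Values reflect reporter mRNA induction or loss in HepG2 cells 24 h post-dosing, fitted bidirectionally with DMSO as negative control and baseline. Detection used RT-PCR and fluorescence capillary electrophoresis.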

The nature of test [9]: ATG_GATA_CIS: Attagene CIS-FACTORIAL HepG2 Assay for human GATA Binding Protein (AID 2282944). The following applies: HepG2 GATA cis-element reporter, Attagene multiplex mRNA; actives raise or lower the signal. In outline:
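DMSO serves as negative control and baseline for bidirectional fitting of reporter mRNA changes. HepG2 cells bearing transiently transfected cis-promoter reporters were exposed 24 h; transcripts detected via RT-PCR and capillary electrophoresis.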

For test [10], the target named is Bile acid receptor (Homo sapiens) (UniProt Q96RI1). Put plainly: ATG_IR1_CIS: Attagene CIS-FACTORIAL HepG2 Assay for human Nuclear Receptor Subfamily 1 Group H Member 4 (NR1H4), IR1 submotif (AID 2282946). The following applies: IR1 reporter transcription, actives raise or lower the signal. Summed up:
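Transient MRTU transfection, HepG2; 24 h dosing; RNA → RT-PCR → 6-FAM primer extension → HpaI digest → capillary electrophoresis fluorescence. Gain/loss of signal fitted relative to DMSO.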

Test [11] is described as follows: ATG_GRE_CIS: Attagene CIS-FACTORIAL HepG2 Assay for human Glucocorticoid Response Elements (GRE) (AID 2282947). The conditions noted are these: HepG2 GRE cis-reporter, Attagene multiplex mRNA; actives raise or lower the signal. In outline:
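Following 24 h chemical exposure of transiently transfected HepG2 cells, total RNA was reverse-transcribed and reporter cDNA amplified, fluorescently labelled and sized by capillary electrophoresis. Signal gain or loss was fitted relative to DMSO vehicle.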

The nature of test [12]: ATG_ISRE_CIS: Attagene CIS-FACTORIAL HepG2 Assay for human Interferon Regulatory Factor 1 (IRF1) binding to an Interferon-Stimulated Response Element (ISRE) (AID 2282948). The conditions noted are these: HepG2 ISRE cis-reporter (Attagene), mRNA transcription readout; actives raise or lower the signal. In outline:
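Quantitation relies on labelled RT-PCR fragments separated by capillary electrophoresis. Human HepG2 cells bearing cis-promoter reporter constructs were treated 24 h; DMSO served as baseline for bidirectional fitting.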

A short description of test [13]: ATG_M_32_CIS: Attagene CIS-FACTORIAL HepG2 Assay for M32 Transcription Factor (Internal Marker) (AID 2282949).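 Also: background control marker of the multiplexed CIS panel rather than a real target.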 The following applies: HepG2 Attagene cis-factorial M32 reporter, mRNA; actives raise or lower the signal. Summed up: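 Fluorescent capillary electrophoresis peaks of HpaI-digested, FAM-labelled RT-PCR reporter products give the signal. Source: transiently transfected human liver HepG2 cells, 24 h after chemical dosing; bidirectional fitting against DMSO.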

Test [14] in a line: ATG_M_06_CIS: Attagene CIS-FACTORIAL HepG2 Assay for M06 Transcription Factor (Internal Marker) (AID 2282950). The following applies: HepG2 Attagene CIS-FACTORIAL M06 internal marker reporter; actives raise or lower the signal. Summed up: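 Fluorescence-labelled RT-PCR products from cis-promoter reporter units, cut with HpaI and resolved by capillary electrophoresis, give the signal. Cells are human HepG2, dosed for 24 h. Serves as background control, fitted relative to DMSO.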

In test [15] the target is Hypoxia-inducible factor 1-alpha (Homo sapiens) (UniProt Q16665). Put plainly: ATG_HIF1a_CIS: Attagene CIS-FACTORIAL HepG2 Assay for human Hypoxia Inducible Factor 1 (HIF1A) (AID 2282951). The following applies: HepG2 Attagene cis-factorial HIF1a reporter transcription; actives raise or lower the signal. In outline: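 Transient MRTU transfection of human HepG2 liver cells, 24 h compound treatment, then total RNA isolation, oligo(dT) reverse transcription, PCR amplification, fluorescent labelling and capillary electrophoresis of reporter fragments. Gain or loss relative to DMSO.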

Test [16] has as its target Hepatocyte nuclear factor 6 (Homo sapiens) (UniProt Q9UBC0). Put plainly: ATG_HNF6_CIS: Attagene CIS-FACTORIAL HepG2 Assay for human Hepatocyte Nuclear Factor 6 (HNF6) (AID 2282952). The conditions noted are these: HepG2 Attagene cis-factorial HNF6 reporter transcription; actives raise or lower the signal. In outline: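 HepG2, transient MRTU transfection (cis promoters); 24 h chemical exposure; total RNA → oligo(dT) RT → PCR → 6-FAM labelling → HpaI cut → CE; bidirectional fit vs DMSO.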

In test [17] the target is Heat shock factor protein 1 (Homo sapiens) (UniProt Q00613). Put plainly: ATG_HSE_CIS: Attagene CIS-FACTORIAL HepG2 Assay for human Heat Shock Transcription Factor 1 (HSE) (AID 2282953). The following applies: HepG2 HSE cis-reporter, Attagene RNA transcription; actives raise or lower the signal. In outline: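 After a 24 h incubation with test chemical, transfected HepG2 cells were harvested for RNA; reporter transcripts were measured by RT-PCR and capillary electrophoresis. Values reflect gain or loss of signal relative to DMSO.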

The nature of test [18]: ATG_MRE_CIS: Attagene CIS-FACTORIAL HepG2 Assay for human Metal Responsive Element (MRE) (AID 2282954). The following applies: HepG2 MRE cis-reporter transcription, Attagene multiplex; actives raise or lower the signal. In outline: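 Step one: transfect HepG2 with cis-regulated reporter units. Step two: dose 24 h. Step three: isolate RNA, RT-PCR, 6-FAM label, HpaI digest, capillary electrophoresis. Fit bidirectionally to DMSO.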

A short description of test [19]: ATG_GLI_CIS: Attagene CIS-FACTORIAL HepG2 Assay for human Zinc Finger Protein GLI1 (AID 2282945). The following applies: HepG2, Attagene cis-factorial reporter mRNA, GLI element; actives raise or lower the signal. In outline: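 HepG2 cells transiently transfected with cis-promoter multiplexed reporter units report endogenous transcription factor activity. After 24 h chemical exposure, reporter mRNA was quantified by RT-PCR, 6-FAM labelling, HpaI digestion and capillary electrophoresis, with bidirectional fitting against DMSO.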

Test [20] can be described thus: ATG_PBREM_CIS: Attagene CIS-FACTORIAL HepG2 Assay for human Phenobarbital-responsive Enhancer Module (PBREM) (AID 2282955). The following applies: HepG2 PBREM cis-reporter, Attagene multiplexed transcription; actives raise or lower the signal. In outline: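 Endogenous transcription factors in human liver HepG2 cells drive a PBREM cis-element reporter, whose transcript level after 24 h treatment is quantified by RT-PCR with capillary electrophoresis; activity fitted in both directions against DMSO.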

Active and inactive are the calls of the source. The calls were made as follows: active = hit-call score of the fitted dose curve at least 0.9, where 1 is the maximum; inactive = score below 0.9.

Sequence of Heat shock factor protein 1 (Homo sapiens) (Q00613 whole entry, looked up): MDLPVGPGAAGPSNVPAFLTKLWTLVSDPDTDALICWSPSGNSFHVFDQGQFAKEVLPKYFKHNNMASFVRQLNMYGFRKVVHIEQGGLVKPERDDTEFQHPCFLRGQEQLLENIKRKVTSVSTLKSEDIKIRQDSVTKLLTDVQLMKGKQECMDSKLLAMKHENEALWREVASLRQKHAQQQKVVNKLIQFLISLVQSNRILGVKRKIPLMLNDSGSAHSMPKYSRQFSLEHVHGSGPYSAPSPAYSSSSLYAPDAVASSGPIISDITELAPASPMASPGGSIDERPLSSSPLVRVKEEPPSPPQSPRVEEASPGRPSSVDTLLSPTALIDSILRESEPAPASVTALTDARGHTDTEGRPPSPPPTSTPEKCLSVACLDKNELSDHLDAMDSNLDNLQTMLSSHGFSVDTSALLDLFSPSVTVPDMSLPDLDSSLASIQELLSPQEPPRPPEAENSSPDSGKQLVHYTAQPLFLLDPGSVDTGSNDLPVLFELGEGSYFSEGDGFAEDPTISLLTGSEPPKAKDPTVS
Sequence of Hepatocyte nuclear factor 3-beta (Homo sapiens) (Q9Y261 whole entry, looked up): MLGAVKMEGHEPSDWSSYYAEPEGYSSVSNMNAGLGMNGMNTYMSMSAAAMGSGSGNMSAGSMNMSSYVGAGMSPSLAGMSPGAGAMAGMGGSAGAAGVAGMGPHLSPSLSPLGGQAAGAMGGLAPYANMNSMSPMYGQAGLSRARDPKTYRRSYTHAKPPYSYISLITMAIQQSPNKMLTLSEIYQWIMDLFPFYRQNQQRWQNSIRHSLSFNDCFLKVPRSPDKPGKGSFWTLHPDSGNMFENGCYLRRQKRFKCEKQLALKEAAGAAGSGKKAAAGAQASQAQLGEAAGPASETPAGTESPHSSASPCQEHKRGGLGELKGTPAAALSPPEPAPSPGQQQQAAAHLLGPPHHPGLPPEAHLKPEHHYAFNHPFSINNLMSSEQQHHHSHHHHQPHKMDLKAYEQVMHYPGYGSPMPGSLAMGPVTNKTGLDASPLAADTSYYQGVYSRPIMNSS
Sequence of Hepatocyte nuclear factor 6 (Homo sapiens) (Q9UBC0 whole entry, looked up): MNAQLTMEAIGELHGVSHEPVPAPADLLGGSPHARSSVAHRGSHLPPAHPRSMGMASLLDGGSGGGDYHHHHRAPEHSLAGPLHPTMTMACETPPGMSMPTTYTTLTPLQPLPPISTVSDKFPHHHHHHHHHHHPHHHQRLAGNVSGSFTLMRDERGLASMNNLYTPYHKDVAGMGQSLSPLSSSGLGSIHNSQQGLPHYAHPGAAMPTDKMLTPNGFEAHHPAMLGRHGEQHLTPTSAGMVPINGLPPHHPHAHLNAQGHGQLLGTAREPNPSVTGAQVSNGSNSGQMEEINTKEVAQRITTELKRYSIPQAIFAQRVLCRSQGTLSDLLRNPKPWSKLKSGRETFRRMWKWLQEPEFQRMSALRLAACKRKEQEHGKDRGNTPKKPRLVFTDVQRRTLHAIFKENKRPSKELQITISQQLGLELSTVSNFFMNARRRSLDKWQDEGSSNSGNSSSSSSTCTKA
Sequence of Hypoxia-inducible factor 1-alpha (Homo sapiens) (Q16665 whole entry, looked up, the tested form may be a part): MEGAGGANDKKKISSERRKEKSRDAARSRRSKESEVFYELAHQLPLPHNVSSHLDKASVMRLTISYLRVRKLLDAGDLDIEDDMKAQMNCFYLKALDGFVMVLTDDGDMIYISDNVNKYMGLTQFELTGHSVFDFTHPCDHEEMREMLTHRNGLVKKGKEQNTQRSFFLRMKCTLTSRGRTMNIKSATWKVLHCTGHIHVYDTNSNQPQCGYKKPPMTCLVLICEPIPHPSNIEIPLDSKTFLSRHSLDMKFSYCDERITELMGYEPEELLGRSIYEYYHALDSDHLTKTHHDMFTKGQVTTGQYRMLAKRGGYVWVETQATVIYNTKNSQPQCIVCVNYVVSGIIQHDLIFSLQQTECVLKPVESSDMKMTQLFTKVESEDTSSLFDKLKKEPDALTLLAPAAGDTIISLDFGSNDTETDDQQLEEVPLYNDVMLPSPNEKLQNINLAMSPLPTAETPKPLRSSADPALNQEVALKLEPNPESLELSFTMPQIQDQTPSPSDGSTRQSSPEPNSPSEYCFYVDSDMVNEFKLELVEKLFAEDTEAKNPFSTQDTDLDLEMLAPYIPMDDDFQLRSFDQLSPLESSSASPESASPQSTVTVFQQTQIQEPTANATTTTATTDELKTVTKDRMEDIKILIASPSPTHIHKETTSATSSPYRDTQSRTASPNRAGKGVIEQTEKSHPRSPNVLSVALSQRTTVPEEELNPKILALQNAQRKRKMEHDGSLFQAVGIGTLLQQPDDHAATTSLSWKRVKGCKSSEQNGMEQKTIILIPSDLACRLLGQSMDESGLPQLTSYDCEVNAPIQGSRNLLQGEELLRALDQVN
Sequence of Bile acid receptor (Homo sapiens) (Q96RI1 whole entry, looked up): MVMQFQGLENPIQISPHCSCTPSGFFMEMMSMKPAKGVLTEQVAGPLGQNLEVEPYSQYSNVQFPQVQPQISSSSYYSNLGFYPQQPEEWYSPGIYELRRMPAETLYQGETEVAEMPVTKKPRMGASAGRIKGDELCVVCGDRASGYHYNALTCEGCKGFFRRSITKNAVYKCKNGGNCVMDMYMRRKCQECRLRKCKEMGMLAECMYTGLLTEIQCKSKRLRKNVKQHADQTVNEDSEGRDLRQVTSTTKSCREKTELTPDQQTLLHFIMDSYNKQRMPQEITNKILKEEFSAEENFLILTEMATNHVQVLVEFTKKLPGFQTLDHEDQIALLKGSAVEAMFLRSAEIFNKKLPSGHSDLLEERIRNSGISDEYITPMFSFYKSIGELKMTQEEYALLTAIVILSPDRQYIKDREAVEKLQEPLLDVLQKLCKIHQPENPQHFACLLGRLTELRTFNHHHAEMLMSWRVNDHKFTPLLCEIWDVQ

`C1=CCCC1`: the outcome in test [1], in test [2], in test [3], in test [4], in [5] and in [6] was inactive. For the same compound, the compound was called inactive in test [7], in test [8], in [9], in [10], in test [11] and in [12]. The result in test [13], in test [14], in [16], in [17] and in [18] was inactive. Also, the AC50 – broadly, the concentration at which the activity in the assay is half-maximal – in [15] is 48.6 µM (active).

With `c1c[nH]cn1`, the result in [1], in test [2], in test [3], in test [4], in [5] and in test [6] was inactive. Besides, the compound was called inactive in [7], in [8], in test [9], in test [11], in test [12] and in test [13]. Further, the result in [14], in test [15], in test [16], in test [17] and in [18] was inactive.

Take `N[C@H]1C(O)O[C@H](CO)[C@H](O)[C@@H]1O` (stereo partly specified): the result in test [1], in test [2], in [3], in test [4], in test [6] and in [7] was inactive. For the same compound, the compound was called inactive in [8], in test [9], in test [19], in test [12], in test [13] and in test [14]. In addition, the compound was classed as inactive in [15], in [16], in [17], in [18] and in test [20]. The AC50 in [5] is 39.9 µM (active).

For the compound `Cc1ccc(N)c([N+](=O)[O-])c1`, the outcome in test [1], in [2], in [3], in [4], in [5] and in test [6] was inactive. In addition, the compound was called inactive in test [7], in [8], in [9], in [11], in test [12] and in test [13]. Also, the outcome in test [14], in [15], in [16], in test [17], in test [18] and in [20] was inactive.
